This is an account of results in PubChem BioAssay AID1672 (Johns Hopkins Ion Channel Center, 2009).

Out of some 310,000 compounds screened, about 2,600 (0.84%) were called active. This excerpt belongs to a sample that is enriched for actives. A number with no mark means an inactive call.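 The calls were made as follows: active = fluorescence ratio B-score at or below minus 3 SD of library scores, with starting-brightness B-score within 2 SD (cut at about -4.2 in these data); inactive = the rest.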

For the experiment, the target named is Inward rectifier potassium channel 2 (Mus musculus) (UniProt P35561). As to the kind of experiment: inhibitors of mouse Kir2.1 inward-rectifier potassium channel (AID 1672).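 Also: channel flux triggered by added potassium and thallium sulfate stimulus; B-score of peak minus minimum fluorescence over baseline after thallium stimulus; more negative B-score means stronger Kir2.1 block with less thallium influx.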 The note with it: HEK293-Kir2.1, FluxOR thallium flux fluorescence; at 10 µM; stronger effect = lower value.
Inward rectifier potassium channel 2 (Mus musculus), sequence (P35561 whole entry, looked up): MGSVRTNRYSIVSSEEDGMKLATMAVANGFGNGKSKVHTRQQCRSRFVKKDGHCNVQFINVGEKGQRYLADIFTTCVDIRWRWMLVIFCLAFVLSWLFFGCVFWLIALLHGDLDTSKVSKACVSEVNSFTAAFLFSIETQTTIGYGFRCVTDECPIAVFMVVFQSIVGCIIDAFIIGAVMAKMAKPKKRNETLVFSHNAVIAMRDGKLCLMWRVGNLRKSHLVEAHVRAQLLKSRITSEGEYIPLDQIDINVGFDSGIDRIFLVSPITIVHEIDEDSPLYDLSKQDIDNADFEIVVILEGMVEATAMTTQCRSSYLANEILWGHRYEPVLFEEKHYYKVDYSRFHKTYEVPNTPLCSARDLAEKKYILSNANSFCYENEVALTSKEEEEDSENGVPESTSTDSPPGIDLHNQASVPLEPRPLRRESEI
In the case of `CCc1ccc(-c2nn(-c3ccccc3)cc2CSC(=N)N)cc1`, the B-score is -10.6 (active). With `Cc1cccc(Nc2nc(NCCO)nc(N3CCCC3)n2)c1`, the B-score is 0.27. The same measure for `CC1(C)CC(N2CCN(C(c3ccccc3)c3ccccc3)CC2)=CC(=[N+]2CCCCC2)C1`: -9.72 (active); for `CC(CCc1ccc(O)cc1)NCc1ccc(Cl)cc1Cl` (stereo not drawn): -1.22. Regarding `COc1ccc(C#Cc2c(-c3ccc(OC)cc3)oc3ccc(-c4ccc5c(c4)OCO5)cc23)cc1`, the B-score was 0.43.

Turning to `CCC(Cc1ccccc1)NS(=O)(=O)c1ccc2c(c1)NC(=O)CS2` (stereo not drawn), the B-score was -7.18 (active).

Regarding `CCCc1cc(=O)[nH]c(SCC(=O)c2c(N)n(CC(C)C)c(=O)n(C)c2=O)n1`, the B-score was 0.93.

`c1ccc(CSc2nnc(-c3ccco3)n2Cc2ccccc2)cc1`: the B-score was -8.28 (active). The same measure for `Cc1ccc(SC(C)C(=O)NCc2ccc(F)cc2)cc1` (stereo not drawn): -0.79; for `CCC(C)N(C(=O)COC(=O)c1nc(Cl)ccc1Cl)C1CCS(=O)(=O)C1` (stereo not drawn): -0.16. With `Cc1ccc(SCCN2C(=O)NC(C)(C)C2=O)cc1` the figure was 0.51. With `Cn1c(SCC(=O)N2CCCc3ccccc32)nc2ccccc2c1=O` the figure was -6.03 (active); with `CN(Cc1c(F)cccc1Cl)C(=O)CNC(=O)c1ccc2c(c1)OCO2`, 0.45; with `O=C(O)C1CC=CCC1C(=O)Nc1ccccc1C(=O)N1CCN(c2ccccc2)CC1` (stereo not drawn), -0.23.

Consider `COc1ccccc1CCNS(=O)(=O)c1cc2c3c(c1)C(C)C(=O)N3CCC2` (stereo not drawn), for which the B-score is -5.71 (active). With `O=C(CN1C(=O)c2ccccc2C1=O)NCc1ccc(C(=O)O)cc1` the figure was -0.03; with `COc1cccc(CC2(CO)CCCN(CC3=Cc4cc(OC)ccc4OC3)C2)c1` (stereo not drawn), 0.68. Take `COc1ccccc1OCC(O)CN1CCOCC1` (stereo not drawn): the B-score is 1.4. For `CN(CC#CCC(c1ccccc1)c1ccccc1)C(C)(C)C`, the B-score was -5.14 (active).

As for `CCOC(=O)c1cc(NC(=O)c2cccnc2)ccn1`, the B-score was 0.04. Take `CC1CN(C(=O)CCC(=O)NC2CCN(Cc3ccccc3)CC2)c2ccccc2O1` (stereo not drawn): the B-score is 2.27.

Take `COc1ccc(CCC(C)N2CCc3ccccc3C2)cc1` (stereo not drawn): the B-score was -8.02 (active). With `CC1CC(C)(C)NC(=S)N1CCC(=O)N1CCN(Cc2ccccc2)CC1` (stereo not drawn) the figure was -0.96; with `CC(=O)Nc1cccc(C(=O)OCC(=O)NCc2cc(C)c(O)c(C)c2)c1`, -1.5; with `O=C(O)[C@@H]1CCCN1c1ncnc2sc3c(c12)CCC3`, 0.12.

As for `Cc1ccn2c(=O)nc(SCC(=O)NCc3ccc(F)cc3)nc2c1`, the B-score is -1.27. With `Cc1ccc(S(=O)(=O)N2CCC(C(=O)NCCC3=CCCCC3)CC2)cc1C` the figure was 0.61. In the case of `CC(C)(c1ccccc1)c1ccc(OCCN2CCCC2)cc1`, the B-score is -6.84 (active). The same measure for `CCCCn1c(N)c(N(CC(C)C)C(=O)c2ccc(-n3c(C)ccc3C)cc2)c(=O)[nH]c1=O`: -1.14; for `O=C(CSc1nc2ccccc2c(=O)n1CCCO)N1CCc2ccccc21`: 0.73; for `COc1ccccc1OCCCCCCN1CCN(C)CC1`: 1. With `CCN(CC(=O)NCc1cccs1)C(=O)c1ccc(OC)c(S(=O)(=O)N2CCOCC2)c1` the figure was -0.52. With `Cc1[nH][nH]c(=O)c1C(c1ccc(-c2ccc(Cl)cc2)o1)c1c(C)[nH][nH]c1=O` the figure was -9.44 (active); with `CCOc1cc(/C=N/NC(=O)c2cccc(S(=O)(=O)N3CCOCC3)c2)ccc1OCC(=O)N(C)C`, 0; with `CCn1c(SCC(=O)c2ccc3ccccc3c2)nnc1-c1cccs1`, -2.71.

For `CC(NCc1ccccc1OC1CCCC1)c1ccccc1` (stereo not drawn), the B-score was -12.7 (active). As for `Cc1ccn2c(=O)nc(SCC(=O)NCc3ccc4c(c3)OCO4)nc2c1`, the B-score is -1.61. With `O=c1[nH]c(/C=C/c2cccc(Br)c2)nc2ccccc12` the figure was 0.39; with `COc1ccccc1OCCNCC(O)COc1cccc2[nH]c3ccccc3c12` (stereo not drawn), -4.77 (active); with `C=CCSc1nnc2c(n1)-c1cccc3cccc-2c13`, 1.16. With `O=C(Nc1ccc2nc3n(c(=O)c2c1)CCCC3)c1ccc(Cl)nc1` the figure was -0.4; with `Cc1cccc(N2CC(C(=O)Nc3ccccc3N3CCCC3)CC2=O)c1C` (stereo not drawn), 0.2. With `c1ccc2cc(OCCN3CCCC3)ccc2c1` the figure was 1.22; with `CCOc1ccc(CCNC(=O)COC(=O)c2ccc(F)c(S(=O)(=O)N3CCOCC3)c2)cc1OCC`, 0.3.

Regarding `COc1ccc(OCC(O)CNCCNc2nccc(C(F)(F)F)n2)cc1` (stereo not drawn), the B-score is -1.42.

In the case of `CCCCCCCCn1c2c(c(=N)c3c1CCC3)CCCC2`, the B-score is -14.8 (active). Consider `COc1ccc(NC(=S)NCC2CCN(c3ccc(OC)cc3)C2)cc1` (stereo not drawn), for which the B-score was 1.12.

Take `COc1ccc(-c2nn(-c3ccccc3)cc2/C=C2/SC(=S)N(CCCC(=O)O)C2=O)c(C)c1`: the B-score was 0.15. With `CC1COc2ccccc2N1S(=O)(=O)c1ccccc1` (stereo not drawn) the figure was -8.7 (active). The same measure for `O=C(Nc1cccnc1)c1cc(Cl)ccc1Cl`: 0.72; for `Cc1c(C)n2c(SCC(=O)NC3CCCC3)nnc2[nH]c1=O`: 0.79.

Regarding `CCN1C(=O)[C@@H]2[C@@H](c3ccc(-c4ccccc4)cc3)N3CCCC[C@@]3(C(=O)OC)[C@@H]2C1=O`, the B-score was 2.48.

With `S=C(NCCc1ccccc1)NCc1ccccc1Cl`, the B-score was -2.33. The same measure for `CN(C)CCOC1c2ccccc2-c2ccccc21`: 0.04; for `CN1CCN(C2Cc3ccc(Cl)cc3Sc3ccc(F)cc32)CC1` (stereo not drawn): -1.17; for `Cc1ccc2nc(C)c3c(c2c1)N(c1ccccc1)CC3`: -13.2 (active). The same measure for `CC(NC(=O)CNC(=O)Cc1cccc2ccccc12)c1ccc(S(N)(=O)=O)cc1` (stereo not drawn): 1.18; for `Cc1ccc(C(=O)NC2CCCC(C)C2C)cc1S(=O)(=O)N1CCCCC1` (stereo not drawn): -1.83; for `Cc1ncc(CO)c(/C=N/NC(=O)c2cccc(S(=O)(=O)N3CCCC3)c2)c1O`: -1.2. The same measure for `COc1ccc(C(CNC(=O)c2cccc(S(=O)(=O)Nc3ccccc3Cl)c2)N2CCOCC2)cc1` (stereo not drawn): 0.72.

With `Cc1cc(C)cc(NC(=O)COc2coc(CN3CCN(c4ccccc4)CC3)cc2=O)c1`, the B-score is 0. With `CCCC[C@@H]1CN=C(N)N1CCCC`, the B-score is 0. With `CC(O)C(NS(=O)(=O)c1ccc(Cl)cc1)C(=O)OCc1cc([N+](=O)[O-])cc2c1OCOC2` (stereo not drawn) the figure was -0.06.

On to `COc1ccc(CCNCc2c(-c3ccccc3)n(C)c3ccccc23)cc1`, for which the B-score is -10.9 (active).

As to `COc1ccccc1CCC(=O)OCC(=O)N1CCN(S(=O)(=O)c2ccc(C)cc2C)CC1`, the B-score was -0.28.

For `Cc1cc(C)cc(OCc2nnc(SCC(=O)OC3CCCCC3)o2)c1`, the B-score was 2.83. With `COc1ccc(CCNC(=O)C(=O)NCC2CCCN2S(=O)(=O)c2cccs2)cc1OC` (stereo not drawn) the figure was -0.91; with `COc1ccc2c(c1)CCNC2Cc1ccc(OC)c(O)c1` (stereo not drawn), 1.91; with `CCn1c2ccccc2c2cc(NC(=O)C/C(C)=N/NC(=O)c3ccccc3N)ccc21`, 1.9.

Turning to `CCCCN(C(=O)c1ccc(C)o1)c1c(N)n(CCCC)c(=O)[nH]c1=O`, the B-score is 1.81. The same measure for `COc1cc(CNCc2ccc(OC)c3ccccc23)cc(OC)c1OC`: -6.99 (active); for `C=C(C)CNC(=O)c1ccc(OC2CCN(C(=O)COC)CC2)cc1`: 2.19; for `Cc1ccc(OCCCn2c(=O)oc3ccccc32)cc1`: -1.92.

`COc1ccc(C(CNCC(=O)Nc2ccccc2F)N(C)C)cc1` (stereo not drawn): the B-score is -0.53. The same measure for `CCOc1ccc(S(=O)(=O)N2CCN=C2Cc2ccccc2)cc1C`: -3.8. The same measure for `COc1ccccc1C(CNC(=O)c1cccc(NS(=O)(=O)c2ccc(Br)cc2)c1)N(C)C` (stereo not drawn): -1.8. The same measure for `CSc1nc2ccccc2c(=O)n1Cc1ccc(F)cc1`: -0.15.

For `CCN(CC(=O)Nc1ccc(NC(C)=O)cc1)C(=O)C1CC(=O)N(Cc2ccc(C)cc2)C1` (stereo not drawn), the B-score was 1.85. The same measure for `O=C(NC1CCCCC1)c1ccc(-c2ccc(Cl)cc2)o1`: 1.25; for `O=C1c2ccccc2C(=O)c2c1cccc2N1CCN(C/C=C/c2ccccc2)CC1`: 1.06. With `CCN(CC)C(=O)CN(c1cccc([N+](=O)[O-])c1)S(=O)(=O)c1ccccc1` the figure was 1.08; with `Cn1ccsc1=NC(=O)c1cc(S(=O)(=O)N2CCOCC2)ccc1Cl`, -1.21; with `Cc1ccc(NC(=S)N(CCN2CCCCC2)Cc2ccco2)cc1C`, -0.41. With `CC(C)(C)n1nc(Cc2cccc3ccccc23)c(C#N)c1N` the figure was 0.39.

On to `CC(C)Oc1ccc(S(=O)(=O)N2CCOCC2)cc1NC(=O)C1CSC2(C)CCC(=O)N12` (stereo not drawn), for which the B-score is -0.2. With `O=C(Oc1ccc(-c2nnco2)cc1)c1ccc(F)c(S(=O)(=O)N2CCOCC2)c1` the figure was 0.69; with `COc1cc(NC(=O)c2cccnc2SC)cc(OC)c1`, -1.22; with `CCn1c(SC(C)C(=O)Nc2ccc(N3CCOCC3)cc2)nnc1-c1ccco1` (stereo not drawn), -1.79. With `COc1ccc(CCNc2cc(N3CCN(C(=O)c4ccccc4OC)CC3)ccc2[N+](=O)[O-])cc1OC` the figure was -0.2; with `CC(=O)Nc1ccc(SCC(=O)Nc2ccccc2Oc2ccccc2)cc1`, -6.89 (active); with `CC1CN(S(=O)(=O)c2ccccc2)C(C)CN1S(=O)(=O)c1ccccc1` (stereo not drawn), -1.27. Turning to `COc1ccc(Nc2nnc(C)c3ccccc23)cc1`, the B-score is -0.1. The same measure for `COc1cccc(CN(C)CC(O)COC(c2ccccc2)c2ccccc2C)c1` (stereo not drawn): -9.28 (active). With `CCCNC(=O)CSc1nc(Cc2ccccc2)nc2ccccc12` the figure was -5.07 (active); with `CCOc1ccc(/C=C/C(=O)N(CC)CC(=O)NCc2cccs2)cc1OC`, 0.23. With `COc1cc(C(=O)N(C)Cc2cccc(OC)c2OC)ccc1OCC(=O)Nc1cccc(C(F)(F)F)c1`, the B-score is 1.36. For the compound `N=c1c2c(-c3ccccc3)c(-c3ccccc3)n(Cc3ccccc3)c2ncn1CCCO`, the B-score is -6.86 (active).

For the compound `COc1ccc(NC(=O)CN(C)C(=O)/C=C/c2cn(Cc3ccccc3)nc2-c2cccnc2)cc1`, the B-score is 0.01.
